A short description of the assay: inhibitors of HIV fusion peptide binding, primary screen, biochemical, uHTS, fluorescence dequenching (AID 1986). The settings on record: cell-free peptide binding, 30 min, stronger effect = higher value.
[1] abbreviates: measured here: repeat confirmation average inhibition, at 18.6 µM.

The whole screen tested about 290,000 compounds, of which about 890 (0.31%) were called active. Cut-off read from the data, not from the text of the source: active = inhibition mostly above about 52% (no sharp cut-off); inactive = mostly below about 76%. Many of the other results were omitted from the sample, so actives are more common in it than they were.

Broadly, the inhibition is the change of the read-out against control, counted positive when it falls.

`NC(=O)c1sc2nnc(-c3ccccc3)c(-c3ccccc3)c2c1N`: the inhibition (at 20 µM) is 1.6% (inactive).
`O=C(N=c1ccn(-c2nc3ccccc3nc2NS(=O)(=O)c2ccc(Cl)cc2)cc1)c1cccs1`: the inhibition (at 20 µM) was 19.3% (inactive).
Consider `COc1ccccc1NC(=O)N(Cc1cc2cc(OC)c(OC)cc2[nH]c1=O)CC1CCCO1` (centres undefined), for which the inhibition (at 20 µM) is -1.5% (inactive).
For `O=c1cc2oc3cc(O)c(O)cc3c(-c3ccccc3[N+](=O)[O-])c-2cc1O`, the inhibition (at 20 µM) is 34.3% (inactive).
The same measure, in the same setting: the figure for `CCOc1ccc(N2C(=O)C3Sc4[nH]c(=O)sc4C(c4ccc(OC)c(OC)c4)C3C2=O)cc1` (centres undefined) is 15.2% (inactive); for `N#CC1=C(N)n2c(s/c(=C\c3cccs3)c2=O)=C(C#N)C1c1cccs1` (centres undefined) it is 74.8% (active); for `Cc1ccc(C)c(NC(=O)CSc2nnc(CNC(=O)c3ccco3)n2C)c1` it is -1.8% (inactive).
In the case of `O=C1c2ccccc2C(=O)N1c1ccc(Cl)cc1`, the inhibition (at 20 µM) is -5.5% (inactive).
`COc1cc([N+](=O)[O-])ccc1N1C(=O)CC(Sc2nccc(C)n2)C1=O` (centres undefined): the inhibition (at 20 µM) was -1% (inactive).
Same read-out and setting: for `O=C(O)c1c(Cl)c(Cl)c(Cl)c(Cl)c1C(=O)N1CCOCC1` the value was 4.1% (inactive); for `Oc1sc(C=Nc2ccccc2)c2ccccc12`, 24.4% (inactive); for `CS(=O)(=O)Nc1ccc(C(=O)Nc2ccc3c(c2)OCO3)cc1`, -0.8% (inactive).
In the case of `Cc1ccc2c(nc3s/c(=C\c4ccc(-c5ccccc5C(=O)O)o4)c(=O)n32)c1C`, the inhibition (at 20 µM) is 88% (active) and the inhibition under setting [1] turned out to be 121%.
For the compound `CC(C)(Oc1ccc(Cl)cc1)C(=O)Nc1ccncc1`, the inhibition (at 20 µM) was -1.9% (inactive).
Still for that read-out and setting: for `COc1ccc(OC)c(NC(=O)Cc2nn(C)c(=O)c3ccccc23)c1` the value was 2.9% (inactive).
On the same count and under the same terms, the figure for `O=C(/C=C/c1ccco1)Nc1cccnc1Cl` is 7.4% (inactive); for `CC(C)(C)NC(=O)CSc1ccc(C(C)(C)C)cc1` it is -2.2% (inactive); for `COC(=O)c1ccc2c(c1)C(C)(C)C(/C=C/c1ccccc1O)=[N+]2C` it is 143% (inactive).
In the case of `N#CC1=C(N)SC(N)=C(C#N)C1c1ccoc1`, the inhibition (at 20 µM) was 97.5% (active).
Regarding `COCCSc1nnc(NC(=O)c2ccc(NC(=O)C(C)C)cc2)s1`, the inhibition (at 20 µM) was 1.5% (inactive).
Regarding `COc1ccc2nc(C)cc(NCc3ccc(F)cc3)c2c1`, the inhibition is, setting by setting: (at 20 µM) 65.2% (active); under setting [1], 53%.
For the compound `COc1cc(/C=C2/C(=N)N3C(SC)=NSC3=NC2=O)ccc1OC(=O)c1ccco1`, the inhibition (at 20 µM) was 59.5% (inactive) and the inhibition under setting [1] was found to be 17.2%.
For the compound `CC(C)P(=O)(Cc1cccc(C#N)c1)C(C)C`, under “at 20 µM”, the inhibition was 3.5% (inactive).
`Cc1cc2c(n1-c1ccc(C(=O)O)cc1)CCCCC2`: the inhibition (at 20 µM) is 57.7% (active).
Take `CCOc1ccc(NC(=O)CSc2nc3ccsc3c(=O)n2CCC(=O)O)cc1`: the inhibition (at 20 µM) was 2.5% (inactive).
Still for that read-out and setting: the figure for `CN(C)[C@@H]1C(=O)C(C(N)=O)=C(O)[C@@]2(O)C(=O)C3=C(O)c4c(O)ccc(Cl)c4[C@@H](O)[C@H]3C[C@@H]12` is 58.4% (active); for `O=C(c1cc(-c2ccco2)nn1-c1cccc(Cl)c1)N1CCCCC1` it is 15% (inactive); for `Cc1csc(N/N=C/c2ccc(O)c([N+](=O)[O-])c2)n1` it is 0% (inactive).
In the case of `CCC(C)NC(=O)COC(=O)c1cccnc1Nc1ccccc1F` (centres undefined), the inhibition (at 20 µM) was 0.1% (inactive).
Same read-out and setting: the figure for `COc1cccc(-n2c(C)cc(/C=C3/C(=N)N4C(=NC3=O)SN=C4S(C)(=O)=O)c2C)c1` is 148% (inactive); for `CCOC(=O)C1=C(N)n2c(s/c(=C\c3cccs3)c2=O)=C(C(=O)OCC)C1c1cccs1` (centres undefined) it is 3.8% (inactive).
Regarding `Cc1nn(-c2ccc3ccccc3c2)c(=O)c2ccccc12`, the inhibition (at 20 µM) is 0% (inactive).
Same read-out and setting: for `COC(=O)c1ccc(C(=S)NCC2(N(C)C)CCCCC2)cc1` the value was -0.5% (inactive).
Still for that read-out and setting: the figure for `Cc1cc(C)c[n+](-c2nc3ccccc3nc2[N-]S(=O)(=O)c2ccc(Br)s2)c1` is 26.7% (inactive); for `N#C/C(=C/c1ccccc1OCc1ccc(F)cc1)c1ccc(C(=O)O)cc1` it is 31% (inactive).
Regarding `COc1cc(/C=C2/C(=N)N3N=C(C)SC3=NC2=O)ccc1OS(=O)(=O)c1ccc(C)cc1`, the inhibition (at 20 µM) is 13.4% (inactive).
With `COCCn1c(=NC(=O)CCS(=O)(=O)c2ccccc2)sc2c(OC)ccc(OC)c21`, the inhibition (at 20 µM) is 1.4% (inactive).
In the case of `CCOC(=O)c1cc2c(=O)n3cccc(C)c3nc2n(Cc2ccccc2Cl)c1=N`, the inhibition (at 20 µM) is -3.9% (inactive).
Still for that read-out and setting: for `COc1cc2ccccc2nn1` the value was -0.9% (inactive).
Consider `Oc1cccc(C=Nc2cccc3ccccc23)c1O`, for which the inhibition (at 20 µM) is 36.3% (inactive).
On the same count and under the same terms, for `COc1ccc(C)cc1S(=O)(=O)N1CCN(c2ccccc2)CC1` the value was -0.9% (inactive); for `CC(C)(C)c1ccc(NC(=O)C2CCCN(c3cnccn3)C2)cc1` (centres undefined), -0.1% (inactive).
On the same count and under the same terms, the figure for `O=C(NC(=S)Nc1ccc2oc(=O)ccc2c1)c1ccccc1F` is -0.2% (inactive); for `O=C(O)C(c1ccccc1)N1C(=O)/C(=C/c2cccs2)SC1=S` (centres undefined) it is 14.3% (inactive).
The same measure, in the same setting: the figure for `Cc1ccccc1C(=NC(=O)c1ccccc1)c1ccccc1` is 0.6% (inactive); for `Cc1cccc(NC(=O)CN2C(=O)N/C(=C\c3ccc(-c4cccc(C(=O)O)c4)o3)C2=O)c1` it is 40.3% (inactive); for `COc1ccc(CN2CSC(=S)N(Cc3ccc(OC)cc3)C2)cc1` it is -1.4% (inactive).
Regarding `Cc1ccc(S(=O)(=O)/N=C2/NC(=O)/C(=C\c3cc(Br)cc(Br)c3O)S2)cc1`, the inhibition was 94.7% (active) (at 20 µM) and 132% under setting [1].
Regarding `CCN(CC)c1ccc2c(c1)oc(=O)c1c(Cl)cc(=O)oc12`, the inhibition was 106% (active) (at 20 µM) and 164% under setting [1].
Turning to `CC(C)(C)C(=O)/C=c1\s/c(=C\c2ccc(-c3ccc([N+](=O)[O-])cc3)o2)c(=O)n1CC(=O)NC(N)=O`, where the note is “at 20 µM”, the inhibition was 76.8% (active).
On to `O=C1NN(c2cccc(Br)c2)C(=O)/C1=C/c1ccc(-c2cc([N+](=O)[O-])ccc2O)o1`, for which the inhibition (at 20 µM) is 56.9% (active).
Still for that read-out and setting: for `Cc1oc2cc([N+](=O)[O-])c(O)c([N+](=O)[O-])c2c1C(=O)c1ccc(Cl)cc1` the value was 19.8% (inactive).
With `Cn1cc(/C=C2\SC(=S)N(NC(=O)c3ccccc3Cl)C2=O)c2ccccc21`, the inhibition by setting is: (at 20 µM) 66.4% (active); under setting [1], 117%.

Source of the values: PubChem BioAssay AID1986 (Sanford-Burnham Center for Chemical Genomics, 2009).
